GPT2 inhibitor = blocks human glutamate pyruvate transaminase 2. Potency, µM (top dose mostly 57.7 µM), for inactives: at the top dose activity change, negative = inhibition, most hits filed as inhibitors. hit rate 0.25% among 100,000. Recombinant GPT2, coupled pyruvate oxidase/HRP Amplex Red fluorescence; further: nearly all actives have a fitted effect of over 60% in size
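Inhibition is scored from Amplex Red fluorescence generated when pyruvate oxidase and HRP act on pyruvate released by GPT2. Reactions contain 10ng/uL enzyme, 250uM a-KG and 2mM L-alanine and run 30 min at room temperature.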
NPR1 antag = human Npr1 receptor antagonism; Potency, µM (series often up to 46.3 µM), inactives show top-dose activity change, negative = inhibition, usual class: inhibitors; hit rate 1.6% among 76,000; P16066; AID 1347048; HEK293 hNpr1 GloSensor cGMP, ANP-stimulated luminescence; calls by dose curve; further: nearly all actives have a fitted effect of over 60% in size
Target sequence (P16066 whole entry, looked up): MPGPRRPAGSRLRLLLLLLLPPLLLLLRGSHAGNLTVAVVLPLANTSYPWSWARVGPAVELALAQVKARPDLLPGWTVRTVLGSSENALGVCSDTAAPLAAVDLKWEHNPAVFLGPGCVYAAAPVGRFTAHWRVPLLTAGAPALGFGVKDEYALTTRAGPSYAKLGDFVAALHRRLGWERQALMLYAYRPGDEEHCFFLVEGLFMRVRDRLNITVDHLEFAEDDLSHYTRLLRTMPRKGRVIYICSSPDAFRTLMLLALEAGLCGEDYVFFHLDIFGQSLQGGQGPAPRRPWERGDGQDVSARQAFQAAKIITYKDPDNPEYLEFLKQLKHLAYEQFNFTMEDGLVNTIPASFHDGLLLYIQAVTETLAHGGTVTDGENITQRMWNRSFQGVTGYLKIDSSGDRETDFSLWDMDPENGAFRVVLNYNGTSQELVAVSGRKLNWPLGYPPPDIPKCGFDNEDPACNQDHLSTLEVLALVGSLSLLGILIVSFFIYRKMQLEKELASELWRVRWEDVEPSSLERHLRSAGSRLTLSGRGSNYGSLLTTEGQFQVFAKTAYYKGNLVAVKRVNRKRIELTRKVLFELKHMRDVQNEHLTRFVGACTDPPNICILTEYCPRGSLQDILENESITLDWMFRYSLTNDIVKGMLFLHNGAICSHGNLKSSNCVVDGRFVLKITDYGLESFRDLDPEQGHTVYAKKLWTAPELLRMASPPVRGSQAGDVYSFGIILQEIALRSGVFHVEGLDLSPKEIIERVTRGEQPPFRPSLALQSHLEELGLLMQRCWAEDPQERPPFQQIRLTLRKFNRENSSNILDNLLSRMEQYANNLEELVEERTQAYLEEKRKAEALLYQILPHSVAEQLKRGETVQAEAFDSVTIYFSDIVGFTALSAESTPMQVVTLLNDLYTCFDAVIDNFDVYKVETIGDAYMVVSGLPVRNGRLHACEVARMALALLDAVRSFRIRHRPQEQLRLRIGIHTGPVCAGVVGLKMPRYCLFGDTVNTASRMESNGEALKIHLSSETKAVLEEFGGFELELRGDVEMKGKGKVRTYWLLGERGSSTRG
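HEK293 cells stably expressing human Npr1 and cGMP GloSensor pGS-40F, loaded 2 h with 2% GloSensor reagent, given compound 30 min at room temperature. Luminescence read before and 20 min after 0.1 nM hNppA.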
Luciferase inh = Photinus pyralis luciferase inhibition; purified P. pyralis luciferase, luminescence, biochemical; Potency, µM (series often up to 115 µM), usual class: inhibitors; AID 1347043; hit rate 2.5% among 76,000; further: nearly all actives have a fitted effect of over 65% in size
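FLuc 10nM, D-luciferin 10uM, ATP 10uM, Mg acetate 10mM, Tris acetate pH 7.5, Tween/BSA; cpd qHTS; enzyme added last; CCD luminescence.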
NIH3T3 tox = cytotoxic compounds in NIH 3T3 cells | NIH 3T3 viability, CellTiter-Glo ATP luminescence, 48-72 h | Potency, µM (highest dose often 96.7 µM), for the others: top-dose activity change, negative = cytotoxicity, usual class: inhibitors | hit rate 4.3% among 94,000; further: nearly all actives have a fitted effect of over 55% in size
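Cells were seeded at 400 per well, treated with pin-transferred compound, and kept 48 or 72 hr at 37 °C before CellTiter-Glo addition and luminescence imaging of cellular ATP.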
HEK293 tox = cytotoxic compounds in HEK 293 cells; HEK 293 viability, ATP luminescence (CellTiter-Glo), 48-72 h; Potency, µM (series often up to 115 µM), without a hit: at the highest dose activity change, negative = cytotoxicity, hits mostly inhibitors; AID 1345083; hit rate 6.6% among 94,000; further: nearly all actives have a fitted effect of over 60% in size
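250 HEK 293 cells/well; compound by pintool; incubated 48 or 72 hr at 37 degree Celsius; CellTiter-Glo added, 10 min RT, luminescence imaged.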
* marks the source's active call; other numbers are inactive results; i = inactive; ? = inconclusive; / = no result given; [ ] = another dose, or the depositor's remark. The list is not random: actives were taken first. Their share in the collection is about 10%. Unless noted, the call rests on the fitted dose curve; in most records, active means well fitted curve in the direction sought with a large enough effect; inconclusive means small, poorly fitted or top-dose-only effect, or another doubt; inactive means no such curve, though single readings can be large; an effect the other way counts as inactive or inconclusive. On the % scale 0 is the no-effect control and ±100 the full control effect; potency means the concentration at half of the fitted maximal effect.

SMILES	GPT2 inhibitor	NPR1 antag	Luciferase inh	NIH3T3 tox	HEK293 tox
O=C(C[C@@H]1CCNC[C@@H]1Cc1cc(CSc2ccccc2)on1)NC1CCCCC1	i	-4.1%[70.6 µM]	i	100µM*	89.1µM*
Cc1cccc(N(C)C(=O)Cn2c(-c3cccc(Cl)c3)nc(C)c(CCO)c2=O)c1	-15.4%	-9.3%	i	?	35.5µM*
O=C(N[C@H]1CC[C@H](Nc2nccc(-c3cccnc3)n2)C1)c1ccc(O)cc1	i	0.7%	i	?	?
CNC(=O)c1cc(-c2ccc(O)c(F)c2)cc2c1OCCN2Cc1cccnc1	?	-1.7%[70.6 µM]	i	?	?
O=C(Nc1ccc2c(N3CCOCC3)ncnc2c1)c1ccc(Br)o1	i	2.8%	i	?	39.8µM*
CC1(C)[C@H](Cc2cc(CC3CCCCC3)on2)C[C@@H]1NC(=O)c1ccco1	?	?	i	70.8µM*	25.1µM*
COc1ccccc1-c1ncc2c(n1)OCCN(c1cccc(C(F)(F)F)c1)C2=O	?	-5.0%[70.6 µM]	i	?	?
COc1ccc(C(=O)NC2CCCN(c3cc(-c4ccccc4)[nH]n3)C2)cc1F (stereo not drawn)	?	-25.9%	?	15.8µM*	?
O=C(C1CCCC1)N1CCCC(C(=O)N2CCC(c3nc4ncccc4[nH]3)C2)C1 (stereo not drawn)	?	/	/	-26.4%	-0.6%
CC(C)c1cc2c(c(O)c1O)[C@@]13CCCC(C)(C)C1[C@@H](O)[C@@H]2OC3=O (stereo partly drawn)	i	/	/	/	/
O=C(NCc1cccc(F)c1)C1CCN(Cc2ccccc2-c2cccnc2)CC1	-4.7%	/	/	-29.5%	-25.7%
Cc1nn2c(c1-c1ccccc1OCc1ccccc1)N(C(=O)c1cccnc1)CCC2	i	2.7%[70.6 µM]	i	?	-7.4%[172 µM]
Cc1cc(C)cc(-c2ccc(CN3C4CCC3CN(C(=O)Nc3ccccc3F)C4)cc2)c1	0.1%	/	/	?	?
Cc1ccc(-n2c(C3CCN(C(=O)c4c(F)cccc4Cl)CC3)n[nH]c2=O)cc1	i	0.0%	i	-10.0%	-1.2%
COc1ccc(C(=O)N2CCC3(CC2)C(=NC2CCCCC2)NC(=O)N3c2cc(F)cc(F)c2)cc1	-2.9%	/	/	31.6µM*	i
Cc1nn(-c2ccccc2)c2c1C(C1CC1)N(C1CCN(Cc3ccc(C#N)cc3)CC1)C2=O (stereo not drawn)	/	/	/	-9.2%	2.3%
O=C1N[C@H](CC(=O)N2CCC(c3ccccc3)C2)C(=O)Nc2ccccc21 (stereo partly drawn)	i	6.5%	i	i	9.6%
COc1ccc2c(c1)OC[C@@H]1CN(C)C(=O)CCN(C(=O)Cc3cccs3)[C@H]21	/	/	/	?	-1.8%
CCOC(=O)C1CCN(C(=O)c2cn3ccnc(-c4ccc(OC)cc4)c3n2)CC1	-0.9%	-21.5%	i	?	79.4µM*
Cn1ncc2c(C(=O)NCc3cccs3)cc(-c3ccc(Cl)cc3)nc21	i	/	/	?	?
CN1CCC(C(=O)N2Cc3ccccc3CC3(CCCN(Cc4ccccn4)C3)C2)CC1 (stereo not drawn)	-4.7%	/	/	0.1%	i
O=C1Nc2ccc(-c3cccc(C(F)(F)F)c3)cc2C(=O)N2CCN(C(=O)c3ccccc3)C[C@H]12	-1.0%	?	?	?	20µM*
O=[S+]([O-])(NC1CCN(Cc2ccc(-c3ccsc3)cc2)C1)c1ccccc1 (stereo not drawn)	i	/	/	?	?
COCCCNC(=O)C1CCc2nnc(C3CC3)n21 (stereo not drawn)	i	/	/	-4.4%	-1.9%
Clc1ccc(CNC[C@H]2Cn3c(-c4cccc(Cl)c4)cnc3CO2)cc1	-14.1%[88.5 µM]	?	i	44.7µM*	63.1µM*
SMILES	GPT2 inhibitor	NPR1 antag	Luciferase inh	NIH3T3 tox	HEK293 tox
O=C(C1CCCC1)N1CCN(Cc2ccccc2-c2cccnc2)CC1	-3.8%	/	/	?	50.1µM*
Cc1ccc(-c2cn3c(n2)CO[C@@H](CNCc2ccc(-c4ccccn4)cc2)C3)cc1	-23.0%[88.5 µM]	?	35.5µM*	39.8µM*	35.5µM*
O=C(Nc1ccc([C@@H](O)[C@H]2COCC(=O)N2Cc2ccccc2)cc1)c1ccc(F)cc1	-9.3%[88.5 µM]	-8.8%[70.6 µM]	i	?	100µM*
Cc1ccc(-c2cn3c(n2)CO[C@@H](CNCc2ccc(S(C)(=O)=O)cc2)C3)cc1	i	-20.8%[70.6 µM]	?	-27.5%[174 µM]	?
CCCCOc1c(CNC(C)c2ncccc2C)cccc1OC (stereo not drawn)	-21.2%[11.5 µM]	-12.8%	i	28.2µM*	39.8µM*
FC(F)(F)c1ccc2nc([C@H]3CCN(C4CCOCC4)C3)[nH]c2c1	0.2%[88.5 µM]	-2.2%[70.6 µM]	i	-16.4%[174 µM]	?
Cc1ccc(-c2nc(C(=O)NCc3cccc(C)c3)no2)cc1	2.6%	-3.1%	?	?	79.4µM*
COc1ccccc1-c1ccc(CN2CCC(NC(=O)c3cccc(Cl)c3)C2)cc1 (stereo not drawn)	/	/	/	22.4µM*	20µM*
Cc1cnc(C2CCC2)n1CC1CCCN(C(=O)CC2CCCCC2)C1 (stereo not drawn)	i	/	/	?	?
COc1cccc(CNC(=O)C2CCCN(c3ccnc4ccnn34)C2)c1 (stereo not drawn)	4.6%	/	/	?	?
CCC1Oc2ccc(NC(=O)c3ccccc3)cc2CN(Cc2ccc(OC)cc2)C1=O (stereo not drawn)	i	-15.7%	i	?	?
Cn1cc(CC(=O)N2CCCc3ncc(C(=O)N4CCCC[C@@H]4Cc4ccccc4)cc32)c2ccccc21	-6.6%	-29.5%	i	?	39.8µM*
Fc1ccccc1-c1noc(NCc2ccccc2)n1	i	-7.9%	28.2µM*	?	?
COc1ccc(-c2cc(N3CCC(NC(=O)c4ccc(F)c(Cl)c4)C3)n[nH]2)cc1 (stereo not drawn)	0.0%	2.4%	i	39.8µM*	?
COc1ccc(-c2cn3c(n2)CO[C@@H](CNCc2ccc(OC(F)(F)F)cc2)C3)cc1	1.8%[88.5 µM]	?	?	?	44.7µM*
COc1ccccc1CNC(=O)c1c(C)oc2ccn(Cc3cccc(F)c3)c(=O)c12	3.1%	-18.6%	?	?	?
CC(C)(C)CC(=O)N1CCN2C(=O)c3cc(-c4ccccc4)ccc3NC(=O)[C@H]2C1	4.8%[88.5 µM]	-0.8%[70.6 µM]	i	?	100µM*
Cc1ccc2cc(CCC(=O)N3CCOCC3)c(=O)[nH]c2c1	i	-15.3%	31.6µM*	3.0%	-4.3%
Cc1ccc(C2=NC3(CCN(C(=O)c4ccccc4C)CC3)ON2)cc1	-10.1%	-12.3%	?	-1.2%	?
NC(=O)c1cccc(CN2CCC3(Cc4ccccc4N(C(=O)C4CCCC4)C3)C2)c1 (stereo not drawn)	-9.8%	/	/	-29.3%	79.4µM*
O=C(Nc1ccc2c(N3CCOCC3)ncnc2c1)c1cccc(Br)c1	?	-15.8%	i	?	63.1µM*
COc1cc(C)ccc1OCc1cc(C(=O)N(C)Cc2ncccc2C)no1	i	2.6%	i	35.5µM*	39.8µM*
Cc1cc2c(-c3ccc(CO)cc3)nc(-c3c(C)noc3C)cc2[nH]1	1.7%[88.5 µM]	-1.3%[70.6 µM]	i	10µM*	?
